Unmarked numbers belong to inactive results. The other results are listed elsewhere or left out. Active and inactive are the calls of the source.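 The calls were made as follows, unless noted: active = inhibition above the hit cutoff set in the earlier primary screen (cut at about 27% in these data); inactive = the rest.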

The inhibition is the change of the read-out against control, counted positive when it falls.

Assay [1] deals with Protein phosphatase methylesterase 1 (Homo sapiens) (UniProt Q9Y570). As to the kind of experiment: PME-1 inhibitor activity retest, confirmation, biochemical, fluorescence polarization, FP-Rh probe, triplicate (AID 2171). As to conditions: recombinant PME-1, FP-Rh probe fluorescence polarization; at 5.9 µM; active compounds read high. (Fluorescence polarisation rises when a labelled molecule tumbles more slowly, as on binding a larger partner.)

Assay [2] deals with Glutathione S-transferase omega-1 (Homo sapiens) (UniProt P78417). As to the kind of experiment: GSTO1 inhibitor hit confirmation, counter-screen for RBBP9 inhibitor project, biochemical, fluorescence polarization, triplicate (AID 2176;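 active = inhibition above the primary screen's cutoff, its mean inhibition plus 3 SD, cut at about 35% in these data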). As to conditions: recombinant GSTO1, probe fluorescence polarization; at 5.96 µM; active compounds read high. On the technique in general: A counterscreen serves to expose hits that act by an unwanted route or on another target.

Assay [3] can be described thus: StAR promoter reporter inhibitors, counter-screen for LRH-1 inverse agonist project, cell-based, luminescence, high throughput (AID 651611; in the data active = inhibition above about 28%). As to conditions: StAR promoter luciferase reporter counterscreen, at 3.6 µM, active compounds read high.
Assay [4] has as its target Nuclear receptor subfamily 5 group A member 2 (Homo sapiens) (UniProt O00482). As to the kind of experiment: LRH-1 (NR5A2) inverse agonists, retest, confirmation, cell-based, luminescence (AID 651613; in the data active = inhibition above about 42%). To be noted: cell-based LRH-1 luciferase reporter, inverse agonism; at 3.6 µM; active compounds read high.
The target of assay [5] is Steroidogenic factor 1 (Homo sapiens) (UniProt Q13285). As to the kind of experiment: SF1 (NR5A1) inverse agonists, counter-screen for LRH-1 inverse agonist project, cell-based, luminescence, high throughput (AID 651614; in the data active = inhibition above about 44%). As to conditions: cell-based SF1 luciferase reporter, at 3.6 µM, active compounds read high.
A short description of assay [6]: VP16 transactivation reporter inhibitors, counter-screen for LRH-1 inverse agonist project, cell-based, luminescence, high throughput (AID 651615; in the data active = inhibition above about 33%). To be noted: Gal4-VP16 luciferase reporter cells, at 3.6 µM, active compounds read high.
In assay [7] the target is Platelet-activating factor acetylhydrolase (Homo sapiens) (UniProt Q13093). As to the kind of experiment: pPAFAH (PLA2G7) enzyme inhibitors, confirmation, biochemical, fluorescence polarization, human (AID 463230;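 active = mean inhibition of the triplicate above the hit cutoff set for the earlier primary screen, cut at about 25% in these data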). As to conditions: recombinant pPAFAH, FP-Rh probe fluorescence polarization; at 3.39 µM; active compounds read high.
Assay [8] addresses Protein-arginine deiminase type-4 (Homo sapiens) (UniProt Q9UM07). As to the kind of experiment: human PAD4 inhibitors, confirmation, biochemical, fluorescence polarization (AID 488796;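 active = mean inhibition across replicates above the hit cutoff set by the earlier primary screen, cut at about 15% in these data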). To be noted: recombinant PAD4, RCA probe fluorescence polarization; at 6.36 µM; active compounds read high.
The nature of assay [9]: growth loss of phage-infected E. coli expressing H. pylori AddAB, confirmation, AddAB inhibitor project, absorbance, E. coli V3065, T4 phage, triplicate (AID 488942;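 active = mean inhibition above a set limit taken from the earlier primary screen, cut at about 13% in these data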). To be noted: OD, at 11.9 µM, active compounds read high.
A short description of assay [10]: growth loss of RecBCD+ E. coli with mutant T4 phage, counter-screen for AddAB inhibitor project, absorbance, V66 E. coli (AID 488955;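 active = mean inhibition above the mean of solvent-only control wells plus 3 SD, cut at about 4% in these data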). As to conditions: OD growth, at 11.9 µM, active compounds read high.
A short description of assay [11]: bacterial viability inhibition counter-screen, confirmation, counter-screen for AddAB inhibitor project, absorbance (AID 488956; in the data active = inhibition above about 25%). To be noted: absorbance (AddAB counterscreen), at 11.9 µM, active compounds read high.
The target of assay [12] is Nuclear receptor coactivator 3 (Homo sapiens) (UniProt Q9Y6Q9). As to the kind of experiment: SRC3 coactivator transcriptional activity inhibitors, confirmation, cell-based, luminescence, quadruplicate (AID 588792;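 active = mean inhibition over 43.08%, the solvent-only control mean plus 3 SD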). As to conditions: HEK293 GAL4-SRC3 luciferase reporter, at 3.6 µM, active compounds read high. (In general: A reporter such as luciferase makes a cellular process visible.)

The subject of assay [13] is transactivating tegument protein VP16 (Human herpesvirus 1), Gal4-VP16 luciferase reporter. As to the kind of experiment: VP16 transactivation inhibitors, counter-screen for SRC3 inhibitor project, cell-based, luminescence, high throughput (AID 588794; in the data active = inhibition above about 30%). As to conditions: mammalian cells, VP16-driven luciferase reporter luminescence; at 3.6 µM; active compounds read high.
Assay [14] has as its target Oxytocin receptor (Homo sapiens) (UniProt P30559). As to the kind of experiment: human OXTR agonists, confirmation, fluorescence, CHO-OTR cells, triplicate (AID 434963;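 active = mean activation above about 20% derived from the earlier single-dose screen, limit read from the data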). To be noted: Fluo-8 calcium fluorescence, agonist, at 3 µM, active compounds read high.
The target of assay [15] is Vasopressin V1a receptor (Homo sapiens) (UniProt P37288). As to the kind of experiment: V1a receptor agonists, calcium signal, counter-screen for OXTR agonist project, triplicate, fluorescence, CHO-V1R cells (AID 434991;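 active = mean activation over triplicate exceeds the hit threshold set in the earlier primary screen, cut at about 20% in these data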). To be noted: Fluo-8 calcium fluorescence, at 3 µM, active compounds read high.
For assay [16], the target named is Nuclear receptor coactivator 1 (Homo sapiens) (UniProt Q15788). As to the kind of experiment: SRC1 coactivator transcriptional activity inhibitors, confirmation, cell-based, luminescence, quadruplicate (AID 588820;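 active = mean inhibition above 46.68%, the untreated control wells mean plus 3 SD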). As to conditions: HEK293 GAL4-SRC1 luciferase reporter, at 3.6 µM, active compounds read high.
Assay [17] is described as follows: VP16 transactivation inhibitors, counter-screen for SRC1 inhibitor project, cell-based, luminescence, high throughput (AID 588824; in the data active = inhibition above about 25%). As to conditions: cell-based VP16 transactivation luciferase luminescence; at 3.6 µM; active compounds read high.
Assay [18] deals with transactivating tegument protein VP16 (Human herpesvirus 1). As to the kind of experiment: VP16 transactivation reporter inhibitors, counter-screen for SRC2 inhibitor project, cell-based, luminescence, single concentration (AID 652007; in the data active = inhibition above about 36%). To be noted: cell-based VP16 transactivation luciferase reporter, at 8.9 µM, active compounds read high.
The target in assay [19] is Nuclear receptor coactivator 2 (Homo sapiens) (UniProt Q15596). As to the kind of experiment: SRC2 coactivator transcriptional activity inhibitors, confirmation, cell-based, luminescence, HEK293, triplicate (AID 652008;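 active = mean inhibition above 46.5%, the solvent-only control mean plus 3 SD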). To be noted: HEK293 GAL4-SRC2 luciferase reporter, at 8.9 µM, active compounds read high.
The nature of assay [20]: growth loss of phage-infected RecBCD+ E. coli, confirmation, RecBCD inhibitor project, absorbance, E. coli V66, T4 gene 2 phage (AID 651982;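 active = mean inhibition over triplicates exceeding the hit threshold derived in the original primary screen, cut at about 11% in these data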). As to conditions: E. coli V66 + T4 2- phage, growth OD; at 11.9 µM; active compounds read high.
A short description of assay [21]: E. coli viability inhibition, counter-screen for RecBCD inhibitor project, absorbance, high throughput (AID 651983; in the data active = inhibition above about 20%). As to conditions: absorbance (OD) growth, at 11.9 µM, active compounds read high.
A short description of assay [22]: growth loss of phage-infected AddAB-carrying E. coli, confirmation, counter-screen for RecBCD inhibitor project, absorbance, E. coli V3065, T4 phage (AID 651984;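 active = mean inhibition above the solvent-only control wells' mean plus 3 SD, cut at about 22% in these data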). To be noted: E. coli expressing H. pylori AddAB + T4 phage, OD growth; at 11.9 µM; active compounds read high.

Protein phosphatase methylesterase 1 (Homo sapiens), sequence (Q9Y570 whole entry, looked up): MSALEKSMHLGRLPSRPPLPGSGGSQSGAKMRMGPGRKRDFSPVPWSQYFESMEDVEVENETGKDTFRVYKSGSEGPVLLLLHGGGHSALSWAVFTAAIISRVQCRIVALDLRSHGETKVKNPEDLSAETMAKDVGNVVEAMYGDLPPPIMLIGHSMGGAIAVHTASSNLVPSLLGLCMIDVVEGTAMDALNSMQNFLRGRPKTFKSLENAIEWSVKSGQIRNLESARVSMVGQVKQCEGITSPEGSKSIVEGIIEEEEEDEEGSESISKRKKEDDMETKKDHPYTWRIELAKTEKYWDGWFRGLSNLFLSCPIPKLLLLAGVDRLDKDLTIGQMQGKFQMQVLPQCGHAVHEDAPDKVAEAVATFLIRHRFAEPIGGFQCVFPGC
Nuclear receptor coactivator 3 (Homo sapiens), sequence (Q9Y6Q9 whole entry, looked up, the tested form may be a part): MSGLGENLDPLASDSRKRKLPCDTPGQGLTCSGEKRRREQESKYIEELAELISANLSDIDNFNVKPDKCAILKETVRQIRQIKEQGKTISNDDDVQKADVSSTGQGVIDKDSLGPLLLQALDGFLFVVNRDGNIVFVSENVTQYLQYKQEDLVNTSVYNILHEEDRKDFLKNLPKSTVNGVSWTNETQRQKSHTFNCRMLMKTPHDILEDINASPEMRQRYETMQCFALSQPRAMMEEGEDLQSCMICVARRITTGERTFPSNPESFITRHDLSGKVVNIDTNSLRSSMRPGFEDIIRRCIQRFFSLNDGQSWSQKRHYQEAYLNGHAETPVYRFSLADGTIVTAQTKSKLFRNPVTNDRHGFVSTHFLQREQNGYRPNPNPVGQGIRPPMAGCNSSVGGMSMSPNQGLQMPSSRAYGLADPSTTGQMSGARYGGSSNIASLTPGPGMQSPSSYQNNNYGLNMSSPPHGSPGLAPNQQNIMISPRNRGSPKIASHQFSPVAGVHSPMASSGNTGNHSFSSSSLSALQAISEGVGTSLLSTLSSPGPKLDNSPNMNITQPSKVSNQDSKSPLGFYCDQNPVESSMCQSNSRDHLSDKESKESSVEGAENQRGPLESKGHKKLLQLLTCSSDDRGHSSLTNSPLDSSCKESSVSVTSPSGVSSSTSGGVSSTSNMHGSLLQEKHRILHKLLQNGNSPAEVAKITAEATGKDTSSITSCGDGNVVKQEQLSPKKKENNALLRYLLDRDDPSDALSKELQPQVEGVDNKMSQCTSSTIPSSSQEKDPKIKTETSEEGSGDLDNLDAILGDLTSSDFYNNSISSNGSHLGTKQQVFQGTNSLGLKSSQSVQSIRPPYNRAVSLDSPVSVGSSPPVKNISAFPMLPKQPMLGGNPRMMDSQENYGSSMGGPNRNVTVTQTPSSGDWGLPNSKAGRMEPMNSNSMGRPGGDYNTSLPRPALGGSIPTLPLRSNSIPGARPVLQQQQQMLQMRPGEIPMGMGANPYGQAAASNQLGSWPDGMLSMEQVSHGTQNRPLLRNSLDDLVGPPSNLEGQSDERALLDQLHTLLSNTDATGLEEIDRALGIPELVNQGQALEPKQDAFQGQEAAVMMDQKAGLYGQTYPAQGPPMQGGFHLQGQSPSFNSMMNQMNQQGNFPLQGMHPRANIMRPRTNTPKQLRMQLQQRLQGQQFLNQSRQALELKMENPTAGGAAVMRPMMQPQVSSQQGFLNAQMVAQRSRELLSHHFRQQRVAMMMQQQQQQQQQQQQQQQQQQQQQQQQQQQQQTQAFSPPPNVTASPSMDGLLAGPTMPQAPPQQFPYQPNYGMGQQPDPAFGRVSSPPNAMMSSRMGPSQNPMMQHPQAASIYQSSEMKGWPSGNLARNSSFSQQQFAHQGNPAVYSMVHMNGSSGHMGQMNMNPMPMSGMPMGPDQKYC
Glutathione S-transferase omega-1 (Homo sapiens), sequence (P78417 whole entry, looked up): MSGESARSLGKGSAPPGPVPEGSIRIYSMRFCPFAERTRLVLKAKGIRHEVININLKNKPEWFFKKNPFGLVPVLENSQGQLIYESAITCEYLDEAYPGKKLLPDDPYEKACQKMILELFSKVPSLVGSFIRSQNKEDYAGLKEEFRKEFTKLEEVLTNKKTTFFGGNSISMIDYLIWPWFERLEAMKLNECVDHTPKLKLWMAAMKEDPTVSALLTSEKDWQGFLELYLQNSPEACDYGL
Steroidogenic factor 1 (Homo sapiens), sequence (Q13285 whole entry, looked up, the tested form may be a part): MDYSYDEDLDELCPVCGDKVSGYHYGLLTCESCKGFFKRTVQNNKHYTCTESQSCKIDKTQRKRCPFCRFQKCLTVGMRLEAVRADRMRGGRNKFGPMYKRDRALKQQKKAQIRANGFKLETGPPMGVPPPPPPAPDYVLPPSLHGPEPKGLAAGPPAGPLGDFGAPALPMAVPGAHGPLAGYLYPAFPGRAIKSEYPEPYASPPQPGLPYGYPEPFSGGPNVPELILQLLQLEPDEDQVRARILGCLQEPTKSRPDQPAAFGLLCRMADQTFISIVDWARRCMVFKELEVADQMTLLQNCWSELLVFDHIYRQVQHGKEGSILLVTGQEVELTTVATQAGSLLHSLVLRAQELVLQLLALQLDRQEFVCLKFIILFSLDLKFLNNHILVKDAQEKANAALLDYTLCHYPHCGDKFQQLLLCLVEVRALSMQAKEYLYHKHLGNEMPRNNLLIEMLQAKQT
Vasopressin V1a receptor (Homo sapiens), sequence (P37288 whole entry, looked up, the tested form may be a part): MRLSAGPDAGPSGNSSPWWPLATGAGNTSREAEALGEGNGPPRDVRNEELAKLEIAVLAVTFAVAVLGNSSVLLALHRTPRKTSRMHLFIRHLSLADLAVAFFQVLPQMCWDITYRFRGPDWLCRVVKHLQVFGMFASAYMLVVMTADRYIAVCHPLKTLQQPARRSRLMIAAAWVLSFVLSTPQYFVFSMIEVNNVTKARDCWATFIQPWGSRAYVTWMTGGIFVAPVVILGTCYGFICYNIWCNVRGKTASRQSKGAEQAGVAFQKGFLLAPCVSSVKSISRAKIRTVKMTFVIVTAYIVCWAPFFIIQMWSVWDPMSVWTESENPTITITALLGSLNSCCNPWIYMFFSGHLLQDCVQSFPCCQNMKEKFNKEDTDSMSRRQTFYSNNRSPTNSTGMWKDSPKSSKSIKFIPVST
Protein-arginine deiminase type-4 (Homo sapiens), sequence (Q9UM07 whole entry, looked up): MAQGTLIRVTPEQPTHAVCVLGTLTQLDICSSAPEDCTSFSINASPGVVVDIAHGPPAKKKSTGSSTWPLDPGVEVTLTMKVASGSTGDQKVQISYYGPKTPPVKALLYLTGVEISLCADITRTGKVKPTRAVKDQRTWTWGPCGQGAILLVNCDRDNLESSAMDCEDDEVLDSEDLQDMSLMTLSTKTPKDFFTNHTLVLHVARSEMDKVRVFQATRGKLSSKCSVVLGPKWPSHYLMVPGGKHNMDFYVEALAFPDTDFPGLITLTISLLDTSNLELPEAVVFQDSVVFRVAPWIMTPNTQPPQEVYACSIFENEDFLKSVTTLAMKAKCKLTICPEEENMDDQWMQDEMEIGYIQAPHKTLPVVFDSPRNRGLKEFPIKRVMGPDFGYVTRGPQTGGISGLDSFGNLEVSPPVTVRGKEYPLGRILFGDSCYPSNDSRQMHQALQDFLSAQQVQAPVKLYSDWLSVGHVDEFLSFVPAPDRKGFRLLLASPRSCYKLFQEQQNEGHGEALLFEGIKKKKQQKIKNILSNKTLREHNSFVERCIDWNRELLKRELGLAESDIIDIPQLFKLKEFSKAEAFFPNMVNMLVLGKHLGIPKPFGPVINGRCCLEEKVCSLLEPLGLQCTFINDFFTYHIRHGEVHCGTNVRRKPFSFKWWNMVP
Platelet-activating factor acetylhydrolase (Homo sapiens), sequence (Q13093 whole entry, looked up): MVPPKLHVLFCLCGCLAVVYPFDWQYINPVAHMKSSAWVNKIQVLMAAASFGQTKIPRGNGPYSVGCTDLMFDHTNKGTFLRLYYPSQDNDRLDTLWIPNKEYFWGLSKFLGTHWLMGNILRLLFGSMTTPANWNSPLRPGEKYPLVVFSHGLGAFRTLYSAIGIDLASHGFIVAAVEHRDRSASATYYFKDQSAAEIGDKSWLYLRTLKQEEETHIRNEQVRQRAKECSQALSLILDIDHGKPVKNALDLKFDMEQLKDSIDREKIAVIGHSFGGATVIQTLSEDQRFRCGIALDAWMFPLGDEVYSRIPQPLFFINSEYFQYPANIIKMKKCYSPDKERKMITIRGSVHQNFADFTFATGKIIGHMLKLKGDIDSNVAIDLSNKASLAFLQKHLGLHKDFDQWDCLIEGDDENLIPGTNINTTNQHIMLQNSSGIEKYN
Oxytocin receptor (Homo sapiens), sequence (P30559 whole entry, looked up): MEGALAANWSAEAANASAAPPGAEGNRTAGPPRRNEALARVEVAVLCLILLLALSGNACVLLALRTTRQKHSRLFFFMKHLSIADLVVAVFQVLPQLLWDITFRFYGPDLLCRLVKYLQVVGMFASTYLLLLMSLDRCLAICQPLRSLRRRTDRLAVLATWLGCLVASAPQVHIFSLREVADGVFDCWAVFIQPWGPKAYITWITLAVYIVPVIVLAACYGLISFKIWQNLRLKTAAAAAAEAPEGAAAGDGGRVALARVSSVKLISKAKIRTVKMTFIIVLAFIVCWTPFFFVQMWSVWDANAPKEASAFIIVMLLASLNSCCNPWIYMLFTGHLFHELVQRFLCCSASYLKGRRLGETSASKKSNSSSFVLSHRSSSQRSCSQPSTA
Nuclear receptor subfamily 5 group A member 2 (Homo sapiens), sequence (O00482 whole entry, looked up): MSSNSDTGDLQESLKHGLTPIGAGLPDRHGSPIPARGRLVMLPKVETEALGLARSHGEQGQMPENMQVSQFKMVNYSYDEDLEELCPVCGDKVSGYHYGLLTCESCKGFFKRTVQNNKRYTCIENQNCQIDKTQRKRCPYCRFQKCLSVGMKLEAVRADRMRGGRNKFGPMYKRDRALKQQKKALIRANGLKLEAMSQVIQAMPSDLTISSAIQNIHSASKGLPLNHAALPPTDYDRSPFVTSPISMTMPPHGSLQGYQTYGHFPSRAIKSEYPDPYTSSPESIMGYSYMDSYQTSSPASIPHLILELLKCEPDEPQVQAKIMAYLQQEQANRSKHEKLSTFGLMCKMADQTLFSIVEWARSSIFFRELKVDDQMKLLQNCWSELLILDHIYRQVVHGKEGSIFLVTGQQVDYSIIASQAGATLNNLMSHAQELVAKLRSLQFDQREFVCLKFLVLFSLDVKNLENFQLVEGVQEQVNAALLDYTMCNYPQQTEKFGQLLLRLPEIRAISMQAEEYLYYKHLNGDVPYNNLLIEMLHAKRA

For `Cc1cc(Br)c(NC(=O)CN2CC=C(c3ccccc3)CC2)c(Br)c1`, the inhibition in assay [1] is 44.9% (active).

Take `COc1cccc(OC)c1C1=NCC(=O)Nc2c1oc1ccc(Br)cc21`: in assay [1], the inhibition was 52.8% (active).

Consider `NP(=O)(OCCCCc1ccccc1)Oc1ccccc1Cl` (stereo not given), for which the inhibition in [1] was 47.4% (active).

Consider `NP(=O)(Oc1ccc(Cl)cc1)Oc1ccc(Cl)cc1`, for which the inhibition in assay [1] was 63.4% (active).

As to `NC(Cc1cc(O)c(O)cc1O)C(=O)O` (stereo not given), the inhibition in assay [1] is 69.4% (active).

On to `CCCCn1c(C)c(C(=O)OCC)c2c(CN3CCCC3)c(O)ccc21`, for which the inhibition in [1] is 10.3%.

On to `Oc1c(Br)c(Br)c(Br)c(Br)c1Br`, for which the inhibition in assay [1] was 84.2% (active).

For the compound `O=C(O)COc1ccccc1/C=C1\C(=O)NC(=O)N(CCC2=CCCCC2)C1=O`, the inhibition in assay [2] was 9.09%.

With `Cn1ncnc2c(=O)n(C)c(=O)nc1-2`, the inhibition was 43.2% (active) in assay [1]; 76.9% (active) in assay [3]; 92.6% (active) in assay [4]; 84.3% (active) in assay [5]; 87.6% (active) in [6].

As to `CN1/C(=C\C=C\C2=[N+](C)c3ccc4ccccc4c3C2(C)C)C(C)(C)c2ccccc21`, the inhibition in [1] is 79.1% (active).

As to `O=C1CC(=O)N(Cc2ccccc2)C(=O)N1CCCCCCN1C(=O)CC(=O)N(Cc2ccccc2)C1=O`, in [7], the inhibition is 4.95%.

Take `COc1ccccc1C1=NCc2nnc(CSC)n2-c2ccc(Cl)cc21`: the inhibition in assay [8] is 12.9%.

`Oc1ccc(/C=N/NP(=S)(c2ccccc2)c2ccccc2)c(O)c1O`: in [1], the inhibition is -8.43%.

As for `CN(C)S(=O)(=O)c1cc(C(=O)N2CCC(C(=O)O)(c3ccccc3)CC2)ccc1Cl`, the inhibition is 85.5% (active) in assay [9], 1.24% in assay [10] and 26.1% (active) in [11].

Take `CCNc1nc2[nH]c(=O)c3c(c2s1)OC(N)=C(C#N)C3c1cccs1` (stereo not given): the inhibition in [2] was 7.87%.

As for `CC(=NCc1ccc2c(c1)OCO2)c1c(O)n(-c2ccccc2)c(=O)[nH]c1=O`, the values for the inhibition in assay [12] and in [13] were -6% and 13.8%, respectively.

As to `CC(Cc1ccccc1)NCCC(c1ccccc1)c1ccccc1` (stereo not given), the activation in [14] is 11.2%; in [15] it was 4.33%.

Take `O=P(Oc1ccccc1)(Oc1ccccc1)C(O)c1ccccc1` (stereo not given): the inhibition in assay [1] is 78.1% (active).

Regarding `O=P(Oc1ccccc1)(Oc1ccccc1)C(O)c1ccc(Cl)cc1` (stereo not given), the inhibition in assay [1] was 59.3% (active).

Consider `O=C1C(=O)c2ccccc2-c2ccccc21`, for which the inhibition in [1] is 42.8% (active); in assay [12], 97.1% (active); in assay [13], 95.2% (active); in assay [16] it was 95.1% (active); in assay [17] it was 93.5% (active); in assay [18], 96.5% (active). Further, the inhibition in assay [19] is 98.8% (active).

With `O=[N+]([O-])c1cnc2ccc3ccccc3c2c1`, the inhibition in assay [9] is 103% (active); in assay [10] it was 21.8% (active); in [11] it was 63.5% (active); in assay [20], 18.2% (active); in [21] it was 20.3% (active); in assay [22], 76.8% (active).
